p47phox inh: blocks human p47phox regulatory protein of NADPH oxidases; P14598; p47phox/p22phox peptide binding, fluorescence polarization, 2 h; inhibition, % at 24.7 µM; 220,000 compounds, 0.53% hits; AID 1274;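 active means inhibition above about 30%, limit read from the data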;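 further: 0% = p47phox with labelled peptide and 100% = labelled peptide alone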
Bim-Mcl-1: human Bim-Mcl-1 interaction inhibition; Bead-based flow cytometry, Bim peptide-Mcl-1 binding; inhibition, % at 10 µM; 190,000 compounds, 0.1% hits; in the data active means inhibition above about 40%;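 further: 0% = no compound tracer wells and 100% = peptide blocker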
Target sequence (Q07820 whole entry, looked up): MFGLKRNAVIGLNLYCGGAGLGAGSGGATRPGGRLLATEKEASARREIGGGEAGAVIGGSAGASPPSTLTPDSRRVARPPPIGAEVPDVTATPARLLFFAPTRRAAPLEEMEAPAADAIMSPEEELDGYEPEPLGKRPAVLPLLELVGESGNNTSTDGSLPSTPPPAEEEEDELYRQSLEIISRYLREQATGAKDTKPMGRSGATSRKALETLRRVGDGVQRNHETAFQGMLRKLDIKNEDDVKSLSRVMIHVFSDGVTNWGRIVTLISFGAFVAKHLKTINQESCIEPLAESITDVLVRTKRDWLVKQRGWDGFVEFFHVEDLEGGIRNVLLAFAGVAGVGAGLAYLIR
m-calpain inh: inhibitors of pig calpain II; purified calpain II, fluorogenic peptide substrate, 30 min; inhibition, % at 16 µM; 220,000 compounds, 0.37% hits; AID 1236;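 active means inhibition above about 50%, limit read from the data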
Mcl1 Bid PPI: disrupts binding of human Mcl-1 to Bid peptide | Q07820 | TR-FRET Mcl-1/Bid-Dy647 peptide binding, 1536-well | inhibition, % at 21.7 µM | 220,000 compounds, 0.97% hits | AID 1021;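 active means compounds that cut the binding signal by more than half at the single screening dose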;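 further: His-tagged Mcl-1 with europium anti-His antibody binding Bid BH3 peptide; 0% = Mcl-1 plus peptide wells and 100% = peptide-only wells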
14-3-3 Bad inh: disrupts binding of bovine 14-3-3 zeta to phospho-Bad peptide; P63103; TR-FRET 14-3-3zeta/Dy647-pBad peptide displacement, 1 h; inhibition, % at 21.7 µM; 220,000 compounds, 0.71% hits;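 active means inhibition above about 70%, limit read from the data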;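 further: 0% = full 14-3-3 plus peptide FRET controls and 100% = background without 14-3-3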
Target sequence (P63103 whole entry, looked up): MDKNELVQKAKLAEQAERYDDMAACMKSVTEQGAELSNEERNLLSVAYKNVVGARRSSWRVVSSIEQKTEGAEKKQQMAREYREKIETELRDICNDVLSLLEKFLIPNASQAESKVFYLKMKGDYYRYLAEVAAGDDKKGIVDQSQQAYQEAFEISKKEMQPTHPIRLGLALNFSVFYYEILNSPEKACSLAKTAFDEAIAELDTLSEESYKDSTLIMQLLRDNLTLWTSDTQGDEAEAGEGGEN
Mcl1 Noxa PPI: Mcl-1/Noxa interaction inhibition | 220,000 compounds, 1.5% hits | inhibition, % at 21.7 µM | Q07820 | TR-FRET Mcl-1/Noxa peptide binding, 2 h;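 active means compounds that cut the protein-peptide binding signal by more than 50% relative to plate controls in a single-dose test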;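 further: His-tagged Mcl-1 with rhodamine Noxa BH3 peptide and terbium anti-His antibody; 0% = Mcl-1 plus Noxa peptide wells and 100% = peptide-only wells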
An asterisk follows results filed as active; . = no result shown; + = active, no number; [ ] = another dose, or the depositor's remark. In the library only some 3.4% were active in any assay of this set; here they are far more common.

SMILES | p47phox inh | Bim-Mcl-1 | m-calpain inh | Mcl1 Bid PPI | 14-3-3 Bad inh | Mcl1 Noxa PPI
O=C(Cc1cccs1)Nc1nnc(Cc2ccccc2)s1 | -54.4 | -17.0 | -60.5 | -38.8 | -14.2 | 82.1*
Cc1cc(=O)[nH]c(N/N=C/c2ccc(OC(=O)c3ccco3)cc2)n1 | -0.9 | -3.0 | 20.9 | -11.8 | -11.6 | 11.3
CCc1nn2cc(C(=O)c3cc(C)ccc3O)cnc2c1-c1ccc(F)cc1 | -0.6 | 42.0* | 2.5 | -40.0 | -1.2 | 17.8
COC(=O)CSc1ncnc2c1sc1nc(-c3ccco3)c3c(c12)CC(C)(C)OC3 | -23.8 | 1.0 | -191.0 | -61.2 | . | 75.8*
Cc1ccc(C2CC(C(F)(F)F)n3nc(C(=O)NCCN4CCOCC4)cc3N2)cc1 (stereo unspecified) | -8.0 | 0.0 | -2.6 | -29.8 | 0.8 | -14.3
Cc1cc(C)n2nc(SCCC(=O)NCc3ccccc3)nc2n1 | -0.7 | 1.0 | 10.1 | -9.4 | 1.2 | -5.1
CCOC(=O)C1CCCN(C(=O)COc2ccccc2O)C1 (stereo unspecified) | -3.0 | 0.0 | -25.7 | -28.2 | 2.3 | -9.9
CCOC(=O)C1CCCN(Cc2ccccc2F)C1 (stereo unspecified) | -2.9 | -11.0 | -17.5 | 24.8 | 72.6* | 32.7
CC(C)(C)c1ccc(C(=O)NNC(=O)C2CCCCC2)cc1 | 31.1* | -2.0 | 8.7 | -3.2 | -0.1 | 15.2
Cc1cc(=O)cc(C)n1-c1ccc(F)cc1F | 3.9 | 1.0 | 22.7 | 0.1 | -2.2 | -18.5
O=C(NCCc1ccccn1)c1ccc(OC(F)F)cc1 | 0.7 | 0.0 | 88.9* | -24.5 | -8.4 | -3.5
O=C(NNC(=O)c1cc(OCC(F)(F)F)ccc1OCC(F)(F)F)c1cccc(C(F)(F)F)c1 | -3.6 | -8.0 | 91.6* | 3.0 | 22.0 | 5.0
C=CCN(C(=O)CNC(=O)c1cccs1)C(C(=O)NC1CCCCC1)c1cccnc1 (stereo unspecified) | 46.9* | 5.0 | -3.1 | 8.7 | -4.2 | 13.4
Cc1onc(-c2c(F)cccc2Cl)c1C(N)=S | 1.9 | -6.0 | -2.0 | -37.8 | -5.2 | -14.2
COc1ccc(NC(=O)c2[nH]ncc2[N+](=O)[O-])cc1 | -6.3 | 1.0 | -18.6 | 80.2* | -11.1 | 4.9
CCSc1ccc(-c2ccc(C)cc2)nn1 | 37.0* | 0.0 | 2.8 | 0.4 | 3.0 | 9.6
N#Cc1sc2nc(-c3ccccc3)cc(-c3ccco3)c2c1N | -10.2 | 0.0 | -347.6 | 74.2* | -0.9 | 101.8*
Fc1ccc(N/N=C/c2ccncc2)c(F)c1 | -0.6 | -10.0 | 13.0 | -63.3 | -1.8 | 28.2
CCCOC(=O)CSc1nnc(-c2cc(OC)c(OC)c(OC)c2)o1 | -1.8 | 1.0 | 13.4 | -12.1 | -7.7 | 17.4
CCN(CC)CCN(Cc1cc2cc(C)ccc2[nH]c1=O)C(=S)Nc1ccccc1 | -10.8 | -3.0 | -15.0 | -42.6 | -7.3 | 14.9
Cc1c([N+](=O)[O-])c(C(=O)N2CCCC2)nn1C | -5.4 | -4.0 | -60.2 | -6.6 | 2.7 | 12.7
COc1ccc(-n2ncc3c(NCc4cccs4)ncnc32)cc1 | -8.8 | -1.0 | 8.1 | 15.8 | 9.6 | 21.2
O=C(CSc1nnc(SCc2cccc3ccccc23)s1)N/N=C/c1c[nH]c2ccccc12 | -43.1 | 20.0 | -43.5 | -24.5 | -5.4 | 18.9
O=C1OC(c2ccco2)=N/C1=C\c1ccc(-c2cccc(C(F)(F)F)c2)o1 | -254.6 | -5.0 | -64.9 | -22.9 | -3.5 | 14.5
NS(=O)(=O)c1ccc(-c2ccc(/C=N/Nc3ccc(C(=O)O)cc3)o2)cc1 | -28.4 | . | -22.9 | -83.4 | 3.5 | 59.1*
SMILES | p47phox inh | Bim-Mcl-1 | m-calpain inh | Mcl1 Bid PPI | 14-3-3 Bad inh | Mcl1 Noxa PPI
O=C(NCC1CCN(c2ccc(S(=O)(=O)N3CCOCC3)cc2)CC1)c1ccc(Cl)cc1 | -11.9 | -4.0 | 22.6 | -32.4 | 0.0 | 4.1
CC(C(=O)Nc1ccccc1-c1ccccc1)N(C)Cc1nc2ccccc2c(=O)[nH]1 (stereo unspecified) | 1.9 | -2.0 | 17.6 | -31.4 | -13.5 | -3.8
O=C(O)CC/C(=C\c1ccc(Cl)c([N+](=O)[O-])c1)c1nc2ccccc2s1 | -25.6 | -2.0 | -3.3 | 5.5 | -2.8 | 13.7
CCOC(=O)c1ccc(NC(=O)CSc2nnc(Cn3c(=O)sc4ccccc43)n2C)cc1 | + | -3.0 | 5.5 | 6.3 | 3.8 | -6.5
Cc1ccc(C(=O)CN(C(=O)c2ccc(Cl)c(Cl)c2)N2C(=O)C3C4C=CC(C4)C3C2=O)cc1 (stereo unspecified) | -4.5 | -3.0 | 14.6 | 80.3* | -0.4 | .
CC(C)C[C@H](NC(=O)c1[nH]cnc1C(=O)N[C@@H](C)C(=O)OC(C)(C)C)C(=O)OC(C)(C)C | -12.1 | . | 13.6 | -30.9 | -2.2 | -15.0
CN(C)CCCN(Cc1ccccc1)C(=S)Nc1cccc(C(F)(F)F)c1 | -8.5 | -8.0 | -4.5 | -24.6 | -4.1 | 12.9
O=C(COC(=O)c1ccc[nH]c1=O)Nc1ccc(S(=O)(=O)N2CCCC2)cc1 | -2.1 | . | -20.3 | -60.0 | -2.5 | 19.3
CCCn1nc(NC(=O)c2cccs2)c2cc3cc(OC)ccc3nc21 | -47.4 | 4.0 | -139.7 | 18.3 | 91.7*[fluorescence artefact?] | 17.0
Cc1nc2ccccc2n1CC(=O)NC1CCCCCC1 | -11.2 | . | -18.7 | -3.7 | -1.7 | 5.9
COc1cc(C2Nc3cccc4cccc(c34)N2)cc(OC)c1O | -18.5 | 12.0 | -47.0 | 9.5 | -12.0 | 99.7*
CN1CCN(C(c2ccccn2)c2cc(Cl)c3cccnc3c2O)CC1 (stereo unspecified) | 16.2 | 0.0 | 2.6 | 37.1 | -4.9 | 46.1
COc1ccc(-c2nnc(CSc3nc4ccccc4c(=O)n3CC(C)C)o2)cc1OC | 36.8* | 3.0 | -26.4 | 1.1 | . | -25.7
O=C(/C=C/c1ccco1)N1CCc2ccccc21 | -2.3 | 0.0 | -28.7 | -31.1 | -3.8 | 19.1
c1ccc(Cn2nnc3c(NCc4ccc5c(c4)OCO5)ncnc32)cc1 | 20.8 | . | 20.1 | 52.2* | 21.5 | -14.6
COc1ccc(OC)c(NC(=O)COC(=O)c2cc3c(s2)CCC3)c1 | -9.0 | 95.0* | -108.0 | -68.3 | 43.2 | 71.5*
CCOC(=O)C1=C(CP(=O)(c2ccccc2)c2ccccc2)NC(=O)NC1c1ccc(Cl)cc1 (stereo unspecified) | -6.4 | -3.0 | 3.6 | 7.3 | 2.2 | -2.7
CCOc1cc(C(=S)N2CCOCC2)ccc1OS(=O)(=O)c1ccccc1[N+](=O)[O-] | -11.7 | -14.0 | 4.4 | -18.6 | -1.0 | 15.6
COc1ccc(S(=O)(=O)N2CCCC(C(F)(F)F)C2)cc1 (stereo unspecified) | -4.5 | -2.0 | 37.2 | -9.3 | 0.9 | 14.3
CCOc1cccc(CNCCO)c1OCc1ccc(Cl)cc1Cl | -9.4 | -6.0 | 12.0 | 72.2* | 3.6 | 28.6
O=C1CCCC2(O)C1C(c1cccc(Br)c1)NC(=O)N2Cc1ccccc1 (stereo unspecified) | 0.6 | 41.0* | 3.9 | -34.5 | 6.7 | -1.9
COc1cc(OC)c(OC)cc1CN1CCc2ccccc2C1 | -1.1 | 6.0 | 20.6 | 55.1* | 22.7 | 8.0
COCCNC(=O)CN1CCN(C(c2ccccc2)c2ccccc2)CC1 | -8.6 | -5.0 | -4.4 | 45.1 | 87.9* | 4.1
